# Measured values: PubChem BioAssay (NCI)
# About 83,000 compounds went through this panel and 20% of them were active in at least one assay; those are over-represented in the sample as a whole.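 Plates (96-well) were seeded with cells, treated with compound at one concentration, and incubated for 48 hours before percent growth was determined.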 A number with no mark means an inactive call. Calls of active or inactive are those of the source. The calls were made as follows: active = growth percent below 10; inactive = the rest.
# Key:
# Assay in all cases: NCI-60 one-dose screen, 48 h (100 = growth as untreated, 0 = no growth, -100 = all killed)
# Settings in all cases: 10 µM unless noted
# HCT-15 colon = tested on: HCT-15 colon
# HT29 colon = tested on: HT29 colon
# SNB-75 CNS = tested on: SNB-75 CNS
# SNB-19 CNS = tested on: SNB-19 CNS
# U251 CNS = tested on: U251 CNS
# PC-3 prostate = tested on: PC-3 prostate
# SK-MEL-5 melanoma = tested on: SK-MEL-5 melanoma
# UACC-62 melanoma = tested on: UACC-62 melanoma
# LOX IMVI melanoma = tested on: LOX IMVI melanoma
# SK-MEL-28 melanoma = tested on: SK-MEL-28 melanoma
SMILES,growth (HCT-15 colon),growth (HT29 colon),growth (SNB-75 CNS),growth (SNB-19 CNS),growth (U251 CNS),growth (PC-3 prostate),growth (SK-MEL-5 melanoma),growth (UACC-62 melanoma),growth (LOX IMVI melanoma),growth (SK-MEL-28 melanoma)
CN(c1cc2ncc(=O)[nH]c2cc1NC(N)=NCc1ccc(Cl)cc1)C1CCCCC1,99.9%,22.7%,58.2%,63.5%,-4.07% (active),64.3%,71.5%,72.3%,-45.6% (active),52.8%
Cc1ccc2c(Cn3cc(CSc4nc5ccccc5o4)nn3)cc(=O)oc2c1,107%,108%,105%,105%,113%,104%,98.8%,104%,96.9%,110%
Nc1n[nH]c2ccc([C@H]3[C@@H]4C5CCC(C5)[C@@H]4c4c(ccc5[nH]ncc45)N3S(=O)(=O)C3CC3)cc12 (stereo not given in full),12.3%,9.97% (active),-10.3% (active),23.2%,17.7%,28.3%,-22.4% (active),32.5%,8.72% (active),52.7%
CCCc1c(OC(=O)c2ccccc2)nc2[nH]c(=O)sc2c1C,98.3%,104%,88.9%,96%,97.7%,97.2%,98%,88.8%,98.3%,104%
CCOC(=O)C1=C(c2ccccc2)N=C2SC=C(c3ccc(Cl)cc3)N2C1c1ccc(Br)cc1 (stereo not given),80.8%,82.2%,81.7%,85.4%,85.8%,40.6%,67.7%,67.7%,84.8%,98.3%
O=c1c2cccc3c(N4CCCC4)ccc(c32)c2nc3ccccc3n12,78.6%,77.8%,73%,76%,64.7%,67.9%,64.5%,62.6%,51.7%,90.9%
CCc1ccccc1-n1c(-c2ccc(OC)cc2)cc(-c2ccc(OC)cc2)c(C#N)c1=O,106%,110%,2.64% (active),33.7%,60.9%,89.5%,102%,81.6%,95%,98.7%
CC1CCN(CCOc2ccc(CNc3ccc4nc(CCC5CCCCC5)[nH]c4c3)cc2)CC1,-22.5% (active),10%,59.7%,62.3%,-11.2% (active),40.3%,-99% (active),56.8%,-85.7% (active),-80.2% (active)
N#Cc1nc(-c2ccc(Cl)cc2)oc1S(=O)(=O)N1CCN(c2ccc(F)cc2)CC1,54.3%,88.5%,94.2%,96.4%,94.6%,96.4%,96%,100%,29.3%,104%
Cc1ccccc1/C=C/C(=O)c1cccc(OCCCOc2cccc(C(=O)/C=C/c3ccccc3C)c2)c1,87.2% [3 µM],79.6% [3 µM],86.1% [3 µM],97.1% [3 µM],76.1% [3 µM],88.8% [3 µM],99.5% [3 µM],80.2% [3 µM],67.5% [3 µM],112% [3 µM]
COc1ccc(C2=C(Nc3ccc(C(=O)Nc4ccccc4)cc3)C(=O)N(C)C2=O)cc1,89.1%,84%,88.9%,95.3%,95.4%,80.7%,96.2%,92.3%,84.6%,111%
Cc1c2cnccc2c(C)c2c1c1cc(C#N)ccc1n2C,-20.6% (active),-18.9% (active),-35.8% (active),-1.41% (active),-10.5% (active),-17.2% (active),-98.7% (active),-52.6% (active),-35.6% (active),-39.7% (active)
CS(=O)(=O)Nc1cc(-c2ccc3ncnc(Nc4ccc5c(cnn5Cc5cccc(F)c5)c4)c3c2)cnc1Cl,46.9%,5.83% (active),-13.9% (active),22.2%,9.46% (active),10.9%,-68.3% (active),-8.95% (active),-44.8% (active),-12.6% (active)
O=C1NC(=O)C(Cc2ccc(OCc3ccc(-c4ccc(Cl)cc4Cl)cc3)cc2)S1 (stereo not given),39.5%,86.3%,59.1%,73.8%,57.6%,32.2%,-28.4% (active),41.9%,37.1%,65.3%
CCCCC1=C(P(=O)(O)O)N[C@H](C(=O)O)CS1,87.9%,95.3%,104%,89%,94.2%,90%,98.8%,85.1%,92.4%,89.7%
CCOC(=O)C1=C(C)NC(=O)NC1c1c(Cl)n(CCCl)c2ccccc12 (stereo not given),99.6%,107%,85.4%,100%,94.4%,91.7%,102%,85.4%,92.6%,108%
C=CCOC(=O)Nc1cccn([C@H](Cc2ccccc2)C(=O)NCCC(C)C)c1=O,111%,99.7%,91.1%,85.9%,101%,92.3%,102%,97.1%,90.8%,97.6%
C1CN(SSN2CCOCC2)CCO1,19.2% [100 µM],-50.6% [100 µM] (active),48.3% [100 µM],67% [100 µM],-28% [100 µM] (active),31.2% [100 µM],25.7% [100 µM],19.8% [100 µM],-41% [100 µM] (active),-43.3% [100 µM] (active)
O=C1c2c(c3c4ccccc4[nH]c3c3ccc4ccccc4c23)C(=O)N1CCN1CCOCC1,20.6%,35.6%,63.7%,56%,32.3%,35.1%,37.4%,38.7%,27.2%,73.9%
CC/C(=C(/c1ccc(Cl)cc1)c1ccc(OCCN2CCCCC2)cc1)c1ccc(OC)cc1,18.5%,11.9%,103%,72.4%,40.6%,30.9%,36.6%,78.8%,53.4%,82.7%
Nc1n[nH]c2cccc(C#Cc3cccc(NC(=O)c4cc(F)cc(C(F)(F)F)c4)c3)c12,74.4%,48.3%,98.6%,104%,93.7%,64.1%,71.7%,48.1%,37%,66.8%
CC(=O)N1N=C(c2ccc(Nc3nc(Nc4ccccc4)nc(Nc4ccccc4)n3)cc2)CC1c1ccccc1 (stereo not given),87%,103%,90.8%,84.3%,92.6%,80.5%,78.4%,91%,89.4%,111%
CCCCCCCCCCCCCCCCOCCCOP(=O)(O)C1CCCN(O)C1=O (stereo not given),7.93% (active),23.1%,22.8%,22%,18.7%,13.5%,-65.8% (active),-13% (active),0.67% (active),38.3%
Cc1cc(S(=O)(=O)/N=C(\N)n2nc(C)c(C)c2C)c(SCc2ccccc2)cc1Cl,56.6%,63.7%,79.4%,89.9%,60.8%,40.2%,94.7%,71.1%,66.9%,91.4%
CCN(CC)CCn1c2ccc(O)cc2c2sc3cc(O)ccc3c(=O)c21,29.1%,27.1%,76.1%,23.4%,28.8%,31.5%,60.7%,39.4%,8.55% (active),54.5%
NC(=O)C(=O)c1ccccc1NC=O,105%,101%,77.2%,99.9%,96.3%,90.1%,103%,92.1%,93.1%,101%
